The record followed here is PubChem BioAssay (NCI).

Some test systems named below: SR leukemia; RPMI-8226 leukemia; OVCAR-8 ovarian; OVCAR-5 ovarian; OVCAR-4 ovarian; IGROV1 ovarian; OVCAR-3 ovarian; HS 578T breast; NCI/ADR-RES ovarian; T-47D breast; BT-549 breast; MDA-MB-435 melanoma; SW-620 colon; MCF7 breast; HCT-116 colon; HCC-2998 colon; KM12 colon; SK-OV-3 ovarian.
Test in all cases: NCI-60 one-dose screen, 48 h (100 = growth as untreated, 0 = no growth, -100 = all killed)
Common to all, as to settings: 10 µM unless noted

Compounds without any hit were thinned out: in the full panel of roughly 83,000, 20% have a hit.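 How to read the values: 0–100, growth inhibition (40 = 60% inhibited); 0, no net growth; -100 to 0, cell death (-40 = 40% of starting cells died; -100 = all dead).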 A number with no mark means an inactive call. Calls of active or inactive are those of the source. The calls were made as follows: active = growth percent below 10; inactive = the rest.

For `CS(=O)(=O)c1ccc(-c2nn(-c3ccccc3)cc2/C=N/NC(=O)c2ccncc2)cc1`, the growth was 87% with SR leukemia; 115% in the assay on RPMI-8226 leukemia; 101% in the assay on OVCAR-8 ovarian; 107% in the assay with OVCAR-5 ovarian; 104% in the assay with OVCAR-4 ovarian; 104% with IGROV1 ovarian. In addition, the growth with OVCAR-3 ovarian is 109%; in the assay on HS 578T breast it was 108%; in the assay with NCI/ADR-RES ovarian it was 94.7%; in the assay on T-47D breast it was 90.8%; in the assay with BT-549 breast it was 97.1%; with MDA-MB-435 melanoma it was 85.4%. Besides, the growth in the assay with SW-620 colon is 102%; with MCF7 breast, 93.8%; in the assay on HCT-116 colon it was 107%; in the assay on HCC-2998 colon, 102%; in the assay with KM12 colon it was 90.7%.
Regarding `Clc1ccc(-c2nc3ccc(/C(=N\N=C\c4ccccc4)c4ccccc4)cc3[nH]2)cc1`, the growth with SR leukemia is 72.9%; in the assay on RPMI-8226 leukemia it was 54.6%; in the assay on OVCAR-8 ovarian, 85.6%; in the assay with OVCAR-5 ovarian, 85.6%; with OVCAR-4 ovarian, 77.8%; with SK-OV-3 ovarian, 90.7%. Also, the growth with HS 578T breast is 99.9%; in the assay with NCI/ADR-RES ovarian, 87.8%; with T-47D breast it was 70.7%; in the assay on BT-549 breast it was 92.5%; with MDA-MB-435 melanoma, 88.9%; in the assay on SW-620 colon it was 91.2%. The growth was 78.3% in the assay with MCF7 breast, 84.5% in the assay on HCT-116 colon, 103% in the assay on HCC-2998 colon and 82.3% with KM12 colon.
In the case of `O=C(/C=C1\C=CN(CCCCO)c2ccccc21)n1ccc2ccccc21`, the growth was 123% in the assay on SR leukemia; 109% in the assay on RPMI-8226 leukemia; 97.3% with OVCAR-8 ovarian; 102% with OVCAR-5 ovarian; 107% with OVCAR-4 ovarian; 97.6% with SK-OV-3 ovarian. The growth in the assay on OVCAR-3 ovarian is 111%; in the assay on HS 578T breast, 98.7%; with NCI/ADR-RES ovarian it was 105%; in the assay on T-47D breast, 99.6%; in the assay with BT-549 breast, 112%; with MDA-MB-435 melanoma, 106%. Besides, the growth in the assay with SW-620 colon is 104%; in the assay on MCF7 breast it was 95.8%; with HCT-116 colon, 108%; in the assay with HCC-2998 colon, 112%; in the assay on KM12 colon, 100%.
`C#CCOc1ccccc1C(Nc1ccccc1)c1nnnn1C1CCCCC1` (stereo not drawn): the growth was 98.1% with SR leukemia; 89.7% with RPMI-8226 leukemia; 101% in the assay with OVCAR-8 ovarian; 91.9% with OVCAR-5 ovarian; 94.5% with OVCAR-4 ovarian; 89.6% with IGROV1 ovarian. Further, the growth is 109% in the assay with OVCAR-3 ovarian; 95.2% with HS 578T breast; 96.1% in the assay on NCI/ADR-RES ovarian; 93% in the assay with T-47D breast; 109% in the assay on BT-549 breast; 101% with MDA-MB-435 melanoma. Moreover, the growth with SW-620 colon was 104%; in the assay on MCF7 breast, 94.3%; with HCT-116 colon, 84.3%; with HCC-2998 colon it was 106%; with KM12 colon, 94.6%.
Regarding `CC[C@@](C)(NC(=O)C(C)(C)NC(=O)[C@@H](NC(=O)[C@@H]1CCCN1C(=O)C(C)(C)NC(=O)[C@H](CC(C)C)NC(=O)CNC(=O)C(C)(C)NC(=O)[C@@H](NC(=O)C(C)(C)NC(=O)[C@H](CCC(N)=O)NC(=O)[C@H](C)NC(=O)C(C)(C)NC(=O)[C@H](C)NC(=O)C(C)(C)NC(=O)[C@H](C)NC(=O)C(C)(C)NC(C)=O)C(C)C)C(C)C)C(=O)N[C@@H](CCC(N)=O)C(=O)N[C@@H](CCC(N)=O)C(=O)N[C@H](CO)CC1CCCCC1`, the growth with SR leukemia was 27.7% [5 µM]; with RPMI-8226 leukemia, -16.2% [5 µM] (active); in the assay on OVCAR-8 ovarian, 87.7% [5 µM]; with OVCAR-5 ovarian, 19.9% [5 µM]; with OVCAR-4 ovarian, 58% [5 µM]; in the assay on IGROV1 ovarian, 42.1% [5 µM]. Moreover, the growth in the assay on OVCAR-3 ovarian is 19.2% [5 µM]; in the assay on HS 578T breast, 46.6% [5 µM]; with NCI/ADR-RES ovarian it was 101% [5 µM]; in the assay on T-47D breast, 12.2% [5 µM]; in the assay with BT-549 breast, -74.3% [5 µM] (active); with MDA-MB-435 melanoma, 12.4% [5 µM]. For the same molecule, the growth with SW-620 colon was 49.1% [5 µM]; in the assay with MCF7 breast it was 8.62% [5 µM] (active); in the assay on HCT-116 colon, 12.4% [5 µM]; with KM12 colon it was 34.8% [5 µM].
`COc1ccc(CCN2C(=O)CSC2=S)cc1OC`: the growth in the assay with SR leukemia is 64.6%; in the assay on RPMI-8226 leukemia, 32.8%; in the assay on OVCAR-8 ovarian, 98.6%; in the assay on OVCAR-5 ovarian, 104%; in the assay with OVCAR-4 ovarian, 100%; in the assay with IGROV1 ovarian, 102%. The growth in the assay on HS 578T breast is 104%; in the assay on NCI/ADR-RES ovarian, 101%; in the assay with T-47D breast it was 52.7%; in the assay on BT-549 breast it was 110%; in the assay on MDA-MB-435 melanoma it was 93.6%; in the assay with SW-620 colon, 57.9%. The growth with MCF7 breast was 29.3%; with HCT-116 colon, 99.6%; in the assay with HCC-2998 colon, 111%; in the assay with KM12 colon it was 16.6%.
`O=C(O)CNS(=O)(=O)c1ccc(Oc2ccc(S(=O)(=O)NCC(=O)O)cc2)cc1`: the growth in the assay on SR leukemia is 96.7%; with RPMI-8226 leukemia, 100%; with OVCAR-8 ovarian, 97.9%; with OVCAR-5 ovarian, 101%; in the assay with OVCAR-4 ovarian, 111%; in the assay on IGROV1 ovarian, 104%. In addition, the growth with OVCAR-3 ovarian was 104%; in the assay on HS 578T breast it was 95.2%; in the assay with NCI/ADR-RES ovarian it was 102%; in the assay on BT-549 breast, 115%; with MDA-MB-435 melanoma, 106%; with SW-620 colon, 102%. Also, the growth with MCF7 breast is 93.2%; with HCT-116 colon it was 103%; in the assay on HCC-2998 colon it was 105%; in the assay on KM12 colon, 98.4%.
As for `CN1C(=O)N(C)C2Nn3c(s/c(=C\c4ccccn4)c3=O)=NC21` (stereo not drawn), the growth is 109% with SR leukemia; 105% in the assay with RPMI-8226 leukemia; 101% with OVCAR-8 ovarian; 104% in the assay on OVCAR-5 ovarian; 104% in the assay on OVCAR-4 ovarian; 98.3% in the assay with IGROV1 ovarian. The growth in the assay with OVCAR-3 ovarian was 106%; in the assay on HS 578T breast, 113%; in the assay with NCI/ADR-RES ovarian it was 103%; in the assay on T-47D breast, 102%; in the assay with BT-549 breast it was 103%; in the assay on MDA-MB-435 melanoma, 99.2%. The growth in the assay with SW-620 colon was 105%; in the assay on MCF7 breast, 89.3%; with HCT-116 colon it was 100%; in the assay on HCC-2998 colon, 109%; with KM12 colon, 106%.
On to `CCc1ccc(NC(=O)N[C@@H](Cc2cccc(F)c2)C(=O)N[C@@H]2C(=O)N3CCC[C@H]3C(=O)N3CCCC[C@H]3C(=O)N[C@@H](CO)C(=O)N3C[C@H](C)C[C@H]3C(=O)O[C@H]2C)c(F)c1`, for which the growth in the assay on SR leukemia is 31.4%; in the assay on RPMI-8226 leukemia it was 20.3%; in the assay with OVCAR-8 ovarian it was 20.9%; in the assay on OVCAR-5 ovarian, 36.4%; in the assay with OVCAR-4 ovarian, 24.6%; with IGROV1 ovarian it was 39.5%. The growth is 35.5% in the assay with HS 578T breast; 60.6% in the assay with NCI/ADR-RES ovarian; 23.1% in the assay on T-47D breast; 28.5% in the assay on BT-549 breast; 20.3% in the assay on MDA-MB-435 melanoma; 34.6% in the assay on SW-620 colon. The growth was 14.9% in the assay with MCF7 breast, 10.8% with HCT-116 colon, 24.1% in the assay with HCC-2998 colon and 37.8% in the assay on KM12 colon.
